The values that follow come from PubChem BioAssay (NCI).

This is part of a sample that, as a whole, favours compounds with a hit. Of some 83,000 tested, about 20% had one in any assay.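 Interpretation: 100, growth as untreated; towards 0, rising growth inhibition; 0, no net growth; 0 to -100, cell death. Compounds scoring below 10 were considered active.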 A number with no mark means an inactive call. Active and inactive are the calls of the source.

This test concerns HL-60(TB) leukemia. Kind of test: NCI-60 one-dose screen, 48 h (100 = growth as untreated, 0 = no growth, -100 = all killed). The settings on record: 10 µM unless noted.
On to `CCOC(=O)c1c(NCC(=O)Nc2cccc(Cl)c2)sc2c1CCCC2`, for which the growth is 90.8%.
In the case of `NS(=O)(=O)Oc1ccc2nc(Nc3ccc(F)c(F)c3)ccc2c1` it was 71.3%; in that of `NS(=O)(=O)c1ccc(Nc2nc(N/N=C/c3ccc(F)cc3)nc(Nc3ccccc3)n2)cc1`, 60.4%.
For `COc1cc(C(=O)c2cc(C(C)=O)c3cccc(C)n23)cc(OC)c1OC` the value was 10.7%.
In the case of `CC(=O)Oc1ccccc1C(=O)Nc1ccc(C(=O)/C=C/c2cccs2)cc1` it was 103%; in that of `O=C1Nc2ccc(Cl)cc2/C1=C/c1ccc(OCC(=O)c2ccc(Br)cc2)cc1`, 110%; in that of `O=C1CSC(=O)N1Cc1cc2ccccc2nc1Cl`, 101%.
With `COc1ccc(NC(=O)[C@H](C)NC(=O)OC(C)(C)C)cc1C(=O)Nc1cccc(-c2cc(=O)c3c(OC)c(OC)c(OC)cc3o2)c1`, the growth is 2.88% (active).
For `O=C(CSc1nnc(-c2cccs2)n1-c1ccccc1)Nc1ccccc1` the value was 76%; for `COc1ccc(Cc2nn(CC(=O)N/N=C/c3ccc(Cl)cc3)c(=O)c3c(C)noc23)cc1`, 101%.
In the case of `C/C(=C(\c1ccc(O)cc1)c1ccc(OCCN2CCCCCC2)cc1)c1ccc(Cl)cc1`, the growth was -49.2% (active).
In the case of `COc1cc2nc(Cl)nc(Nc3cccc(C4=Nc5c(N)nc(N)nc5NC(c5ccc(Cl)cc5)C4)c3)c2cc1OC` (configuration not stated) it was -30.3% (active); in that of `COc1ccc(-c2nn3c(-c4ccccc4F)nnc3s2)cc1`, 47.7%; in that of `O=C1C(SCc2ccccc2)=C(Cl)CN1c1ccccc1`, 72.6%.
For `CCCCNNC(=O)c1ccc(-c2cccc(F)c2F)cc1` the value was 28.4%; for `Nc1cc(-c2c[nH]c3ccc(Cl)cc23)nc2cc(-c3c[nH]c4ccc(Cl)cc34)nn12`, 43.9%.
For `NC/C(=C/F)COc1ccc2nc(NCc3cccnc3)oc2c1` the value was 125%.
For the molecule `CN(C)CCNC(=O)c1ccc(-c2nc3ccc4[nH]ncc4c3c3c2COCC3)cc1`, the growth is -32.6% (active).
Turning to `N#Cc1c(-c2ccc(Cl)cc2)nc(SCc2ccc(F)cc2)nc1N1CCNCC1`, the growth was -34.8% (active).
As for `NS(=O)(=O)c1ccc(Nc2nc(N/N=C/C=C/c3ccccc3)nc(Nc3ccccc3)n2)cc1`, the growth was 38.6%.
With `C=CCn1c(SCC(=O)c2ccc(Br)cc2)nnc1-c1c[nH]c2ccccc12`, the growth was 92.3%.
As for `CNC(=O)c1cc(-c2ccc(NC(=S)Nc3cccc(C(F)(F)F)c3)cc2)nc2cccnc12`, the growth was 109%.
For `COc1ccc2c(c1)c(-c1cc(N)n3nc(-c4cn(C)c5ccc(OC)cc45)cc3n1)cn2C` the value was 5.19% (active); for `O=C(Cn1cc(CN2C(=O)c3ccc([N+](=O)[O-])cc3C2=O)nn1)Nc1ccc(F)cc1Cl`, 99.2%.
For `CN(C)c1cccc2c(S(=O)(=O)Nc3cccc(-c4csc(NC(=O)CCCCCN5CCN(CCO)CC5)n4)c3)cccc12` the value was 74.8%; for `COc1ccccc1NCc1cccn1Cc1ccc(F)cc1`, 104%.
In the case of `C/C=C/C=C1\C[C@H]2CO[C@H](O2)C1=O`, the growth was 99.8%.
Take `N=C1CC(=O)NN1C(=O)CSc1nc2sc3c(c2c(=O)n1-c1ccc(Cl)cc1)CCCC3`: the growth was 108%.
In the case of `CCN1C(=S)N(CC)C2C1NN=C1SC(c3ccccc3)=CC(=O)N12` (configuration not stated) it was 86.9%; in that of `C=C(C)[C@@H]1CC[C@]2(C(=O)NCCCCCN(CCC#N)CCC#N)CC[C@]3(C)[C@H](CC[C@@H]4[C@@]5(C)CCC(=O)C(C)(C)[C@@H]5CC[C@]43C)[C@@H]12`, 127%.
For `O=C1NC(=C(Cl)Cl)/C(=N/S(=O)(=O)N2CCCCC2CC2(C(F)(F)F)N=N2)N1` (configuration not stated), the growth is 1.49% (active).
Take `O=[N+]([O-])c1ccc(-c2nnc(SCc3ccc(O)c4ncccc34)o2)cc1`: the growth is 13.7%.
As to `Cc1cccc2c3c(sc12)C(c1ccc(F)cc1)C(C#N)=C(/N=C/c1ccc(Cl)cc1)O3` (configuration not stated), the growth is 2.41% (active).
On to `COc1ccc([C@@H]2[C@@H](O)C(=O)N2c2cc(OC)c(OC)c(OC)c2)cc1F`, for which the growth was -15.8% (active).
In the case of `Cc1ccc(/C=N/Nc2nc(Nc3ccccc3)nc(Nc3ccc(S(N)(=O)=O)cc3)n2)cc1` it was 75.2%; in that of `C#Cc1cc(C(=O)Nc2ccc(CNCCN3CCOCC3)c(C(F)(F)F)c2)ccc1C`, 86%.
In the case of `Cc1ccc2c(c1)Oc1nc(N)c(C#N)c(N)c1C2Sc1ccc(F)cc1` (configuration not stated) it was -51.7% (active).
